“And” between values parts separate entries of the source, which are not always exact repeats. Identical values can stand only once. Results filed as inconclusive are left out. A call without a number means that no potency is given here. The source made the active and inactive calls. The call rests on the fitted dose curve; in most records, active means well fitted inhibition curve with a large enough effect; inconclusive means small, poorly fitted or top-dose-only effect; inactive means flat fitted curve, though single readings scatter. Peptide text beside a SMILES is read from it.
Key:
[1] = target: Glutathione peroxidase 1 (Homo sapiens) (UniProt P07203); test: Primary qHTS Assay for Inhibitors of Recombinant Selenoprotein Glutathione Peroxidase 1 (GPX1) (AID 1845191)
Outline: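 GR-coupled readout: NADPH consumption tracked by fluorescence, ex 340/em 450 nm, at t=0 and after 15 min at RT. Final mix 10 nM GPX1, 1 mM GSH, 0.5 mM CHP, 0.5 mM NADPH, 100 nM GR, 0.01% BSA, following 30 min enzyme–compound preincubation.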

[2] = target: Phospholipid hydroperoxide glutathione peroxidase GPX4 (Homo sapiens) (UniProt P36969); test: Primary qHTS Assay for Inhibitors of Recombinant Selenoprotein Glutathione Peroxidase 4 (GPX4) (AID 1845192); further: potency means the concentration at half of the fitted maximal effect
Outline: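 Steps: GPX4 plus compound, 30 min RT; add GR/GSH/NADPH master mix; start with cumene hydroperoxide; read 340/450 nm fluorescence at 0 and 15 min. Finals were 200 nM GPX4, 1 mM GSH, 0.5 mM CHP, 0.5 mM NADPH, 100 nM GR.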
Further: nearly all actives have a fitted effect of over 65% in size.

Chain of Phospholipid hydroperoxide glutathione peroxidase GPX4 (Homo sapiens) (P36969 whole entry, looked up): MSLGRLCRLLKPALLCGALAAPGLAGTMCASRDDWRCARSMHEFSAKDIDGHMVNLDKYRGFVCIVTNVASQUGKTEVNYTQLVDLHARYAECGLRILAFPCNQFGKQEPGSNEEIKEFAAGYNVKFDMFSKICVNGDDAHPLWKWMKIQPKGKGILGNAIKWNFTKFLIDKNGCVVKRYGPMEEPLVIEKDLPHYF
Chain of Glutathione peroxidase 1 (Homo sapiens) (P07203 whole entry, looked up): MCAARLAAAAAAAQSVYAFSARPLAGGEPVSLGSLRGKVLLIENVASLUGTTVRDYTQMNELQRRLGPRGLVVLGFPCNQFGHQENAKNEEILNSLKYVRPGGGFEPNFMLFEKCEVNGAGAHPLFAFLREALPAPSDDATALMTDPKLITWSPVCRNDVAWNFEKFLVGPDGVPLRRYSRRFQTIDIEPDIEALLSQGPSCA

For CC(C)Oc1ccc2c(=O)c(-c3ccccc3)coc2c1, the Potency [1] was “inactive” and the Potency [2] was “inactive”.

With O=C(O)c1cc(=O)c2c(OCC(O)COc3cccc4oc(C(=O)O)cc(=O)c34)cccc2o1 the Potency [2] was “inactive”.

For Nc1ccn([C@@H]2O[C@H](CO)[C@@H](O)C2O)c(=O)n1 (stereo partly specified), the Potency [1] was “inactive” and the Potency [2] was “inactive”.

With CCCCC(CC)COC(=O)C(C#N)=C(c1ccccc1)c1ccccc1 (stereo unspecified) the Potency [2] was “inactive”.

CCCOc1ccc2nc(NC(=O)OC)[nH]c2c1 was tested, and the Potency [1] was “inactive” and the Potency [2] was “inactive”.

Cc1cc(=O)oc2cc(O)ccc12 was tested, and the Potency [2] was 12.8 µM (active) and 1.61 µM (active).

With COc1cc2c(N3CCN(C(=O)Nc4ccc(OC(C)C)cc4)CC3)ncnc2cc1OCCCN1CCCCC1 the Potency [2] was “inactive”.

For CCCCCCCCCCCCCCCCCCCCCCO, the Potency [2] was “inactive”.

With O=C(NC(Cc1cc(=O)[nH]c2ccccc12)C(=O)O)c1ccc(Cl)cc1 (stereo unspecified) the Potency [1] was “inactive” and the Potency [2] was “inactive”.

With Cc1ccc(C(=O)c2cc(O)c(O)c([N+](=O)[O-])c2)cc1 the Potency [2] was “inactive”.

For CCCCc1ccc2nc(NC(=O)OC)[nH]c2c1, the Potency [1] was “inactive” and the Potency [2] was “inactive”.

With Clc1ccc(C(Cn2ccnc2)OCc2ccc(Sc3ccccc3)cc2)c(Cl)c1 (stereo unspecified) the Potency [1] was “inactive” and the Potency [2] was “inactive”.

For CCCc1cc(=O)[nH]c(=S)[nH]1, the Potency [2] was “inactive”.

For O=C(NCC1CCCCN1)c1cc(OCC(F)(F)F)ccc1OCC(F)(F)F (stereo unspecified), the Potency [1] was “inactive” and the Potency [2] was “inactive”.

With OC(CN1CCN(c2cccc(Cl)c2)CC1)C(c1ccccc1)c1ccccc1 (stereo unspecified) the Potency [1] was “inactive” and the Potency [2] was “inactive”.

With COc1cc(OC)c(C(=O)CCCN2CCCC2)c(OC)c1 the Potency [1] was “inactive” and the Potency [2] was “inactive”.

In the case of COC1=C(OC)C(=O)C(CCCCCCCCCCO)=C(C)C1=O, the Potency [2] is reported as “inactive”.

With COC(=O)[C@H](Cc1ccccc1)NC(=O)[C@@H](N)CC(=O)O (H-Asp-Phe-OMe) the Potency [1] was “inactive” and the Potency [2] was “inactive”.

For CS(=O)(=O)OCCCCOS(C)(=O)=O, the Potency [2] was “inactive”.

In the case of Nc1ccc(S(N)(=O)=O)cc1, the Potency [2] is reported as “inactive”.

CCC[C@@H]1C[C@@H](C(=O)N[C@@H]([C@H]2O[C@H](SC)[C@H](O)[C@@H](O)[C@H]2O)[C@@H](C)O)N(C)C1 was tested, and the Potency [1] was “inactive” and the Potency [2] was “inactive”.

With Cc1ccc(S(=O)(=O)NC(=O)NN2CC3CCCC3C2)cc1 (stereo unspecified) the Potency [1] was “inactive” and the Potency [2] was “inactive”.

For CC1=C(C)C(=O)C(C(CCCCCC(=O)O)c2ccccc2)=C(C)C1=O (stereo unspecified), the Potency [2] was 11.2 µM (active).

With CC1Cc2ccccc2N1NC(=O)c1ccc(Cl)c(S(N)(=O)=O)c1 (stereo unspecified) the Potency [2] was “inactive”.

From PubChem BioAssay (NCATS)
